Test results taken from PubChem BioAssay AID1159580 (chemical genetic matrix, 2015).
“And” between values parts separate entries of the source, which are not always exact repeats. Equal values may be shown once. Hit rate of the full screen: of about 5,500 compounds, about 2,000 (36%) were called active. Not shown: some 18% with an inconclusive outcome. Rule as the data show it: active = normalized growth mostly below about 0.91 (no sharp cut-off); inconclusive = no clear call, values can overlap the other calls; inactive = mostly above about 0.92. This is one part of the list.

Assay: chemical genetic growth profiling, strain panel (AID 1159580);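 also: tested at 20 µM; growth read once vehicle control cultures reached saturation at 30 °C; 1 = growth at the plate median or of vehicle wells; lower values mean less growth of the strain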
Conditions: S. cerevisiae deletion strains, growth OD

Measured: normalized growth

COc1ccc(C(CN(C)C)C2(O)CCCCC2)cc1 (stereo unspecified)
inactive: locus YAL013W, strain DEP1, hits give low values 1.01 | locus YAL021C, strain ccr4, hits give low values 0.976 | locus YAL026C, strain drs2, hits give low values 0.995 | locus YAL030W, strain snc1, hits give low values 0.988 | locus YBL061C, strain skt5, hits give low values 0.992 | locus YBR009C, strain hhf1, hits give low values 1.01 | locus YBR021W, strain FUR4, hits give low values 1.02 | locus YBR023C, strain chs3, hits give low values 1.01 | locus YBR171W, strain sec66, hits give low values 0.982 | locus YBR229C, strain ROT2, hits give low values 1.01 | locus YBR231C, strain swc5, hits give low values 1.03 | locus YBR279W, strain paf1, hits give low values 1.01 | locus YCL011C, strain gbp2, hits give low values 0.994 | locus YCL016C, strain dcc1, hits give low values 1.01 | locus YCL029C, strain bik1, hits give low values 0.979 | locus YCL069W, strain vba3, hits give low values 0.974 | locus YCR088W, strain abp1, hits give low values 0.99 | locus YDL005C, strain med2, hits give low values 0.978 | locus YDL035C, strain GPR1, hits give low values 1.02 | locus YDL040C, strain nat1, hits give low values 0.962 | locus YDL074C, strain BRE1, hits give low values 1.03 | locus YDL101C, strain DUN1, hits give low values 1.02 | locus YDL134C, strain PPH21, hits give low values 1.02 | locus YDL185W, strain tfp1, hits give low values 0.997 | locus YDL192W, strain arf1, hits give low values 0.991 | locus YDR001C, strain nth1, hits give low values 0.986 | locus YDR069C, strain doa4, hits give low values 0.973 | locus YDR101C, strain arx1, hits give low values 0.986 | locus YDR137W, strain rgp1, hits give low values 0.971 | locus YDR150W, strain NUM1, hits give low values 1.01 | locus YDR159W, strain sac3, hits give low values 0.974 | locus YDR162C, strain NBP2, hits give low values 0.985 | locus YDR195W, strain ref2 0.975 | locus YDR297W, strain sur2, hits give low values 0.994 | locus YDR318W, strain mcm21, hits give low values 0.996 | locus YDR334W, strain swr1, hits give low values 0.97 | locus YDR335W, strain msn5, hits give low values 0.996 | locus YDR388W, hits give low values 0.988 | locus YDR392W, strain spt3, hits give low values 0.985 | locus YDR502C, strain sam2, hits give low values 0.99 | locus YEL003W, strain gim4, hits give low values 0.976 | locus YEL037C, strain rad23, hits give low values 0.974 | locus YEL061C, strain CIN8 (second series), hits give low values 0.98 | locus YEL061C, strain CIN8, hits give low values 1.01 | locus YER015W, strain faa2, hits give low values 1.01 | locus YER016W, strain bim1, hits give low values 0.972 | locus YER110C, hits give low values 0.99 | locus YER111C, strain swi4, hits give low values 0.994 | locus YER155C, strain BEM2 (second series), hits give low values 0.962 | locus YER155C, strain BEM2, hits give low values 0.987 | locus YER167W, strain BCK2, hits give low values 1.01 | locus YFR010W, strain ubp6, hits give low values 0.987 | locus YGL078C, strain dbp3, hits give low values 0.989 | locus YGL086W, strain mad1, hits give low values 0.996 | locus YGL167C, strain pmr1, hits give low values 0.979 | locus YGL173C, strain kem1, hits give low values 0.987 | locus YGL227W, strain vid30, hits give low values 0.988 | locus YGL240W, strain doc1, hits give low values 0.992 | locus YGL248W, strain PDE1, hits give low values 1.01 | locus YGL253W, strain hxk2, hits give low values 0.999 | locus YGR078C, strain PAC10, hits give low values 1 | locus YGR135W, strain pre9, hits give low values 0.985 | locus YGR229C, strain SMI1, hits give low values 1.02 | locus YGR252W, strain gcn5, hits give low values 0.973 | locus YHR013C, strain ard1, hits give low values 0.932 | locus YHR027C, strain rpn1, hits give low values 0.987 | locus YHR030C, strain SLT2, hits give low values 1.01 and 1 | locus YHR079C, strain IRE1 (second series), hits give low values 0.99 | locus YHR079C, strain IRE1, hits give low values 1.01 | locus YHR094C, strain hxt1, hits give low values 0.997 | locus YHR129C, strain ARP1, hits give low values 1.01 | locus YHR142W, strain chs7, hits give low values 0.974 | locus YHR200W, strain rpn10, hits give low values 0.996 | locus YIL066C, strain RNR3, hits give low values 1.01 | locus YIL073C, strain SPO22, hits give low values 1.04 | locus YIL125W, strain kgd1, hits give low values 0.998 | locus YIR030C, strain dcg1, hits give low values 0.986 | locus YJL092W, strain hpr5, hits give low values 0.976 | locus YJL095W, strain BCK1 (second series), hits give low values 0.984 | locus YJL095W, strain BCK1, hits give low values 1.01 and 0.997 | locus YJL115W, strain asf1, hits give low values 0.958 | locus YJL129C, strain trk1, hits give low values 0.989 | locus YJL134W, strain LCB3, hits give low values 1.01 | locus YJL154C, strain vps35, hits give low values 0.974 | locus YJL164C, strain tpk1, hits give low values 1 | locus YJL166W, strain qcr8, hits give low values 0.971 | locus YJL168C, strain set2, hits give low values 0.997 | locus YJL187C, strain SWE1 (second series), hits give low values 1.01 | locus YJR043C, strain POL32, hits give low values 1 | locus YJR066W, strain TOR1, hits give low values 0.979 | locus YJR075W, strain HOC1, hits give low values 1.02
